Our source for the binding signal values is PMC11006913.

Where a chain is given by its changes, count along the chain named.

Holding throughout (assay): PBM; 200 nM protein, PBS
What all share (settings): dsDNA, one strand shown

Experiment [1] deals with T1, SIX6 (Homo sapiens, UniProt O95475 114-200, L167I).
T1 sequence: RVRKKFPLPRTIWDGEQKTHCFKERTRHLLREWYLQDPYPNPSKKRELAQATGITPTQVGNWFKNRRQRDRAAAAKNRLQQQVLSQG

The target of experiment [2] is T2, SIX6 (Homo sapiens, UniProt O95475 114-200, L143V).
T2 sequence: T1 sequence with L30V, I54L

Experiment [3] addresses T3, SIX6 (Homo sapiens, UniProt O95475 114-200, H141N).
T3 sequence: T1 sequence with H28N, I54L

Experiment [4] addresses T4, SIX6 (Homo sapiens, UniProt O95475 114-200, T165P).
T4 sequence: T1 sequence with T52P, I54L

In experiment [5] the target is T5, SIX6 (Homo sapiens, UniProt O95475 114-200, L167M).
T5 sequence: T1 sequence with I54M

Experiment [6] addresses T6, SIX6 (Homo sapiens, UniProt O95475 114-200, L143M).
T6 sequence: T1 sequence with L30M, I54L

Experiment [7] concerns the target T7, SIX6 (Homo sapiens, UniProt O95475 114-200, L143I).
T7 sequence: T1 sequence with L30I, I54L

Experiment [8] addresses T8, SIX6 (Homo sapiens, UniProt O95475 114-200, T165G).
T8 sequence: T1 sequence with T52G, I54L

Experiment [9] concerns the target T9, SIX6 (Homo sapiens, UniProt O95475 114-200, T139Q).
T9 sequence: T1 sequence with T26Q, I54L

For experiment [10], the target named is T10, SIX6 (Homo sapiens, UniProt O95475 114-200, T165A).
T10 sequence: T1 sequence with T52A, I54L

Experiment [11] concerns the target T11, SIX6 (Homo sapiens, UniProt O95475 114-200, L167V).
T11 sequence: T1 sequence with I54V

Experiment [12] concerns the target T12, SIX6 (Homo sapiens, UniProt O95475 114-200).
T12 sequence: T1 sequence with I54L

In experiment [13] the target is T13, SIX6 (Homo sapiens, UniProt O95475 114-200, T165I).
T13 sequence: T1 sequence with T52I, I54L

Take GTGTATCA: the binding signal in experiment [1] was 11.5 upbm affinity estimate (log intensity, higher = more binding, comparable within an allelic series); in experiment [2], 10.5 upbm affinity estimate (log intensity, higher = more binding, comparable within an allelic series); in experiment [3], 11.4 upbm affinity estimate (log intensity, higher = more binding, comparable within an allelic series); in [4] it was 9.86 upbm affinity estimate (log intensity, higher = more binding, comparable within an allelic series); in experiment [5] it was 10.9 upbm affinity estimate (log intensity, higher = more binding, comparable within an allelic series); in [6], 11.2 upbm affinity estimate (log intensity, higher = more binding, comparable within an allelic series). Further, the binding signal in [7] was 10.5 upbm affinity estimate (log intensity, higher = more binding, comparable within an allelic series); in experiment [8], 11.5 upbm affinity estimate (log intensity, higher = more binding, comparable within an allelic series); in [9], 11.4 upbm affinity estimate (log intensity, higher = more binding, comparable within an allelic series); in experiment [10], 11.4 upbm affinity estimate (log intensity, higher = more binding, comparable within an allelic series); in experiment [11] it was 11.2 upbm affinity estimate (log intensity, higher = more binding, comparable within an allelic series); in [12], 11.3 upbm affinity estimate (log intensity, higher = more binding, comparable within an allelic series). For the same sequence, the binding signal in experiment [13] is 11.2 upbm affinity estimate (log intensity, higher = more binding, comparable within an allelic series).
Consider CGATACCC, for which the binding signal in [1] is 11.2 upbm affinity estimate (log intensity, higher = more binding, comparable within an allelic series); in experiment [2] it was 10.2 upbm affinity estimate (log intensity, higher = more binding, comparable within an allelic series); in [3] it was 11.3 upbm affinity estimate (log intensity, higher = more binding, comparable within an allelic series); in experiment [4], 9.23 upbm affinity estimate (log intensity, higher = more binding, comparable within an allelic series); in [5] it was 10.4 upbm affinity estimate (log intensity, higher = more binding, comparable within an allelic series); in experiment [6], 11 upbm affinity estimate (log intensity, higher = more binding, comparable within an allelic series). For the same sequence, the binding signal is 10.4 upbm affinity estimate (log intensity, higher = more binding, comparable within an allelic series) in experiment [7]; 11.3 upbm affinity estimate (log intensity, higher = more binding, comparable within an allelic series) in [8]; 11.4 upbm affinity estimate (log intensity, higher = more binding, comparable within an allelic series) in experiment [9]; 11.2 upbm affinity estimate (log intensity, higher = more binding, comparable within an allelic series) in [10]; 10.9 upbm affinity estimate (log intensity, higher = more binding, comparable within an allelic series) in experiment [11]; 11.1 upbm affinity estimate (log intensity, higher = more binding, comparable within an allelic series) in [12]. In addition, the binding signal in [13] was 11 upbm affinity estimate (log intensity, higher = more binding, comparable within an allelic series).
For AGCGGCGC, the binding signal was 8.85 upbm affinity estimate (log intensity, higher = more binding, comparable within an allelic series) in experiment [1]; 8.89 upbm affinity estimate (log intensity, higher = more binding, comparable within an allelic series) in experiment [2]; 8.85 upbm affinity estimate (log intensity, higher = more binding, comparable within an allelic series) in experiment [3]; 8.89 upbm affinity estimate (log intensity, higher = more binding, comparable within an allelic series) in [4]; 8.88 upbm affinity estimate (log intensity, higher = more binding, comparable within an allelic series) in experiment [5]; 8.98 upbm affinity estimate (log intensity, higher = more binding, comparable within an allelic series) in experiment [6]. Further, the binding signal in [7] is 8.84 upbm affinity estimate (log intensity, higher = more binding, comparable within an allelic series); in experiment [8], 8.81 upbm affinity estimate (log intensity, higher = more binding, comparable within an allelic series); in experiment [9], 8.91 upbm affinity estimate (log intensity, higher = more binding, comparable within an allelic series); in [10], 8.86 upbm affinity estimate (log intensity, higher = more binding, comparable within an allelic series); in experiment [11] it was 8.82 upbm affinity estimate (log intensity, higher = more binding, comparable within an allelic series); in [12] it was 8.72 upbm affinity estimate (log intensity, higher = more binding, comparable within an allelic series). Also, in experiment [13], the binding signal was 8.83 upbm affinity estimate (log intensity, higher = more binding, comparable within an allelic series).
As for ATGTATCG, the binding signal in experiment [1] was 11 upbm affinity estimate (log intensity, higher = more binding, comparable within an allelic series); in [2], 10.3 upbm affinity estimate (log intensity, higher = more binding, comparable within an allelic series); in experiment [3], 11 upbm affinity estimate (log intensity, higher = more binding, comparable within an allelic series); in experiment [4], 10 upbm affinity estimate (log intensity, higher = more binding, comparable within an allelic series); in experiment [5], 10.6 upbm affinity estimate (log intensity, higher = more binding, comparable within an allelic series); in [6] it was 10.8 upbm affinity estimate (log intensity, higher = more binding, comparable within an allelic series). The binding signal in [7] is 10.4 upbm affinity estimate (log intensity, higher = more binding, comparable within an allelic series); in experiment [8], 11 upbm affinity estimate (log intensity, higher = more binding, comparable within an allelic series); in experiment [9] it was 11.1 upbm affinity estimate (log intensity, higher = more binding, comparable within an allelic series); in [10], 11 upbm affinity estimate (log intensity, higher = more binding, comparable within an allelic series); in [11], 10.7 upbm affinity estimate (log intensity, higher = more binding, comparable within an allelic series); in experiment [12], 10.9 upbm affinity estimate (log intensity, higher = more binding, comparable within an allelic series). Moreover, in [13], the binding signal is 10.8 upbm affinity estimate (log intensity, higher = more binding, comparable within an allelic series).
As for CGCAGCGC, the binding signal in experiment [1] was 9.07 upbm affinity estimate (log intensity, higher = more binding, comparable within an allelic series); in experiment [2], 8.94 upbm affinity estimate (log intensity, higher = more binding, comparable within an allelic series); in [3] it was 9.04 upbm affinity estimate (log intensity, higher = more binding, comparable within an allelic series); in [4] it was 8.96 upbm affinity estimate (log intensity, higher = more binding, comparable within an allelic series); in [5] it was 9.06 upbm affinity estimate (log intensity, higher = more binding, comparable within an allelic series); in experiment [6] it was 9.12 upbm affinity estimate (log intensity, higher = more binding, comparable within an allelic series). The binding signal was 9.01 upbm affinity estimate (log intensity, higher = more binding, comparable within an allelic series) in experiment [7]; 8.94 upbm affinity estimate (log intensity, higher = more binding, comparable within an allelic series) in experiment [8]; 8.99 upbm affinity estimate (log intensity, higher = more binding, comparable within an allelic series) in experiment [9]; 8.97 upbm affinity estimate (log intensity, higher = more binding, comparable within an allelic series) in experiment [10]; 9.06 upbm affinity estimate (log intensity, higher = more binding, comparable within an allelic series) in experiment [11]; 8.95 upbm affinity estimate (log intensity, higher = more binding, comparable within an allelic series) in [12]. Besides, in experiment [13], the binding signal was 9.02 upbm affinity estimate (log intensity, higher = more binding, comparable within an allelic series).
